The structures appear in SMILES notation. Out of some 39,000 compounds screened, about 3,300 (8.5%) were called active. The sample as a whole holds a higher share of actives than the screen did.

The test system of this experiment is HepG2. In words: cytotoxicity call (relative viability < 0.9). The settings on record: 10 µM.
For `c1ccc2[nH]c(-c3ccncc3)nc2c1`, the cytotoxicity call was “inactive”.
Take `C[C@H]1CN([C@@H](C)CO)C(=O)c2cc(C#Cc3ccccc3F)cnc2O[C@H]1CN(C)C(=O)C1CCOCC1`: the cytotoxicity call was “inactive”.
As to `CCOC(=O)CCCCCC(=O)Nc1ccc2c(c1)C(=O)N([C@H](C)CO)C[C@@H](C)[C@@H](CN(C)C(=O)CCC(F)(F)F)OCCCC[C@H](C)O2`, the cytotoxicity call is “inactive”.
`COc1ccc(CN(C)C[C@H]2Oc3c(NC(=O)c4cc(C)nn4C)cccc3C(=O)N([C@@H](C)CO)C[C@@H]2C)cc1`: the cytotoxicity call is “inactive”.
Consider `C[C@@H]1CN([C@H](C)CO)C(=O)c2ccccc2-c2ccccc2CO[C@H]1CN(C)C(=O)Nc1ccc(-c2ccccc2)cc1`, for which the cytotoxicity call was “active”.
With `COc1ccc(CN(C)C[C@@H]2Oc3ccc(NC(=O)Nc4cccc5ccccc45)cc3C(=O)N([C@H](C)CO)C[C@H]2C)cc1`, the cytotoxicity call is “inactive”.
`Cc1cccc(C)c1NC(=O)c1ccccc1C(=O)O`: the cytotoxicity call is “active”.
The result for `C[C@H]1CCCN(C(=O)N2c3ccccc3Sc3ccccc32)C1` reads “inactive”; that for `C[C@@H]1CN([C@@H](C)CO)C(=O)c2cccc(NC(=O)c3ccc(-c4nccs4)cc3)c2O[C@@H]1CN(C)Cc1ccc(C(F)(F)F)cc1`, “active”; that for `COc1ccc(S(=O)(=O)Nc2ccc3c(c2)C(=O)N([C@H](C)CO)C[C@H](C)[C@H](CN(C)C(=O)Nc2cccc4ccccc24)OCCCC[C@@H](C)O3)cc1`, “inactive”.
In the case of `Cc1ccc(-c2nc(-c3ccc(Cl)cc3)cs2)cc1F`, the cytotoxicity call was “inactive”.
On to `CC(Cc1ccc(O)c(O)c1)(NN)C(=O)O` (configuration not stated), for which the cytotoxicity call is “active”.
As for `COc1nc2ccc(Br)cc2cc1[C@@H](c1ccccc1)[C@@](O)(CCN(C)C)c1cccc2ccccc12`, the cytotoxicity call was “inactive”.
For `C[C@@H]1CCCCO[C@@H](CN(C)Cc2ccc(C(=O)O)cc2)[C@@H](C)CN([C@@H](C)CO)C(=O)c2cc(NS(=O)(=O)c3ccc(F)cc3)ccc2O1`, the cytotoxicity call was “inactive”.
`O=C(O)CCC(=O)c1ccc(-c2ccccc2)cc1`: the cytotoxicity call was “inactive”.
Turning to `C[C@H]1CN([C@@H](C)CO)S(=O)(=O)c2ccc(C3=CCCC3)cc2O[C@@H]1CN(C)C(=O)Cc1ccncc1`, the cytotoxicity call was “inactive”.
Regarding `C[C@H]1CN([C@@H](C)CO)C(=O)c2cccc(NC(=O)C3CC3)c2O[C@H]1CN(C)C(=O)NC1CCCCC1`, the cytotoxicity call is “inactive”.
With `C[C@H](CO)N1C[C@H](C)[C@H](CN(C)Cc2ccc(Cl)c(Cl)c2)Oc2ccc(NS(=O)(=O)c3ccc(F)cc3)cc2CC1=O`, the cytotoxicity call was “inactive”.
`C[C@@H]1COC(=O)[C@@H](NC(=O)OCC2c3ccccc3-c3ccccc32)CC=CC[C@H](CC(=O)NCCO)C(=O)N1`: the cytotoxicity call was “inactive”.
For the compound `C[C@@H]1CN([C@@H](C)CO)C(=O)c2cccc(NS(=O)(=O)c3ccc(Cl)cc3)c2O[C@@H]1CN(C)Cc1ccc(C(F)(F)F)cc1`, the cytotoxicity call is “active”.
The result for `COc1ccc(S(=O)(=O)Nc2ccc3c(c2)C(=O)N([C@H](C)CO)C[C@H](C)[C@@H](CN(C)S(=O)(=O)c2ccccc2)O3)cc1` reads “inactive”.
The result for `C=CCOC(=O)[C@@H]1[C@H]2C(=O)O[C@H](c3ccccc3)[C@H](c3ccccc3)N2[C@H](c2ccc(OCCOC(=O)[C@H]3C[C@H]4C(=O)NCC(=O)N4[C@H]3c3ccc(O)cc3)cc2)[C@@]12C(=O)Nc1ccccc12` reads “inactive”; that for `C[C@@H]1CN([C@H](C)CO)C(=O)Cc2cc(NC(=O)Nc3ccc(F)cc3)ccc2O[C@H]1CN(C)Cc1ccc(C(=O)Nc2ccccc2N)cc1`, “inactive”; that for `Cc1noc(C)c1S(=O)(=O)Nc1ccc2c(c1)C(=O)N([C@@H](C)CO)C[C@@H](C)[C@H](CN(C)Cc1ccccc1)OCCCC[C@H](C)O2`, “inactive”.
As to `C=CCOC(=O)[C@@H]1[C@H]2C(=O)O[C@H](c3ccccc3)[C@H](c3ccccc3)N2[C@H](c2ccc(OCCOC(=O)NCCCCCC(=O)NO)cc2)[C@]12C(=O)Nc1ccc(I)cc12`, the cytotoxicity call is “inactive”.
In the case of `C=CCC[C@@H](Cc1ccc(F)cc1)C(=O)OC[C@@H]1CCCN1C(=O)[C@H](CC=C)CC(=O)N(CCO)Cc1ccccc1`, the cytotoxicity call was “inactive”.
Regarding `C[C@@H]1CCCCO[C@@H](CN(C)S(=O)(=O)c2ccc(F)cc2)[C@@H](C)CN([C@@H](C)CO)C(=O)c2cc(NC(=O)Nc3ccc(C(F)(F)F)cc3)ccc2O1`, the cytotoxicity call was “active”.
Consider `C[C@H](CO)N1C[C@H](C)[C@@H](CN(C)S(=O)(=O)c2ccc(F)cc2)OCCCC[C@H](C)Oc2ccc(NC(=O)Nc3ccc4c(c3)OCO4)cc2C1=O`, for which the cytotoxicity call was “inactive”.
For `C[C@@H]1CN([C@@H](C)CO)C(=O)Cc2cc(NS(=O)(=O)c3ccc(F)cc3)ccc2O[C@@H]1CN(C)S(=O)(=O)c1cn(C)cn1`, the cytotoxicity call is “inactive”.
For `O=C(C[C@@H]1CC[C@H]2[C@@H](COC[C@@H](O)CN2CC2CCOCC2)O1)N1CCOCC1`, the cytotoxicity call is “inactive”.
Consider `CO[C@@H](CN(C)S(=O)(=O)c1cn(C)cn1)[C@H](C)CN(C(=O)Nc1ccc(C(F)(F)F)cc1)[C@@H](C)CO`, for which the cytotoxicity call was “inactive”.
Regarding `Cc1ccccc1OC[C@@H](O)CO`, the cytotoxicity call is “inactive”.
Consider `COc1ccc(S(=O)(=O)N(C)C[C@@H]2OCCCC[C@@H](C)Oc3ccc(NC(=O)Nc4c(C)noc4C)cc3C(=O)N([C@@H](C)CO)C[C@H]2C)cc1`, for which the cytotoxicity call is “inactive”.
Then `C[C@@H]1CCCCO[C@@H](CN(C)C(=O)Nc2ccccc2)[C@H](C)CN([C@H](C)CO)C(=O)c2cc(NC(=O)C3CCCCC3)ccc2O1`, with “inactive”; and `COc1ccc(NC(=O)Nc2ccc3c(c2)C(=O)N([C@H](C)CO)C[C@@H](C)[C@H](CN(C)Cc2ccccc2)OCCCC[C@@H](C)O3)cc1`, with “active”; and `O=C(C[C@@H]1C/C=C/C[C@H](Cc2ccccc2)C(=O)N[C@H](c2ccccc2)COC1=O)NCc1ccc(Cl)cc1`, with “active”.
Then `Cc1ccc(-c2ccc3c(c2)O[C@@H](CN(C)C(=O)Nc2ccc(C(F)(F)F)cc2)[C@@H](C)CN([C@@H](C)CO)S3(=O)=O)cc1`, with “inactive”.
